The text below walks through data of PubChem BioAssay (Tox21).

The source made the active and inactive calls. Calls follow the shape of the dose curve; as a rule, active = well fitted activation curve with a large enough effect in the repeat runs; inconclusive = weak or mixed curves; inactive = flat fitted curve, though single readings scatter.
% is scaled to controls: 0 for no effect and ±100 for the full control effect.

A short description of this assay: Caspase-3/7 induction in CHO-K1 cells by small molecules, qHTS assay (AID 1346980). Also: nearly all actives have a fitted effect of over 15% in size. To be noted: CHO-K1 caspase-3/7 induction, Caspase-Glo luminescence, 17 h; series mostly up to 92.4 µM; caspase-3/7 activation: at the top concentration. The source says:
National Center for Advancing Translational Sciences [NCATS]
NIH Chemical Genomics Center [NCGC]
U.S. Environmental Protection Agency [EPA]
National Institutes of Environmental Health Sciences [NIEHS]
National Toxicology Program [NTP]
Apoptosis is a process of programmed cell death and plays a central role in the development of multicellular organisms. It is a highly regulated process and induces cell death by activating caspases, which are the members of cysteine aspartic acid-specific protease (caspase) family. Caspases involved in apoptosis are classified by their mechanism of action as initiator caspases (caspase-2, -8, -9 and -10) and executioner caspases (caspase-3, -6, and -7). Inhibition of apoptosis results in number of cancers, autoimmune diseases, inflammatory diseases and viral infection. To identify small molecule compounds that induce apoptosis, a homogeneous, luminescent Caspase-Glo 3/7 assay was used. Wild type CHO-K1 cells were used to screen Tox21 libraries for identifying caspase-3/7 activity inducers.
CHO-K1 cells were dispensed at 1,500 per well in 5uL of culture medium into white solid bottom 1536-well plates (Corning Life Sciences, Corning, NY) using a Multidrop Combi (Thermo Scientific, Waltham, MA) dispenser. The assay plates were incubated at 37 C and 5% CO2 for 5hr, and then 23nL of compounds dissolved in DMSO and positive control were transferred using a Pintool station (Wako, San Diego, CA). The assay plates were incubated at 37C and 5% CO2 for 17hr. For caspase-3/7 activity read, 4uL of Caspase-Glo 3/7 reagent (Promega Corporation, Madison, WI) was added to each well of the assay plates using Flying Reagent Dispenser (FRD, Aurora Discovery, San Diego, CA) and incubated the assay plates at room temperature for 30min. The luminescence signal was quantified using a ViewLux plate reader (Perkin Elmer, Shelton, CT).
Consider `CCCCCCOc1cc(C)c(O)c(C)c1C`, for which the “caspase-3/7 activation” value is 6.91% (inactive).
For the compound `CC(=O)OC1CCCCC1`, the “caspase-3/7 activation” value was -2.01% (inactive).
With `C[C@H]1O[C@@H](O[C@H]2[C@@H](O)C[C@H](O[C@H]3[C@@H](O)C[C@H](O[C@H]4CC[C@@]5(C)[C@H](CC[C@@H]6[C@@H]5C[C@@H](O)[C@]5(C)[C@@H](C7=CC(=O)OC7)CC[C@]65O)C4)O[C@@H]3C)O[C@@H]2C)C[C@H](O)[C@@H]1O`, the Potency result was “inactive”.
For the compound `CC(C)c1ccccc1N`, the “caspase-3/7 activation” value is -0.0134% (inactive).
Same read-out and setting: under `Cc1ccc(CCn2c3c(c4cc(Cl)ccc42)CN(C)CC3)cn1` stands -1.46% [at 42.5 µM] (inactive); under `c1ccc(Sc2ccccc2)cc1`, -1.83% (inactive).
Same read-out and setting: the same measure for `Clc1cccnc1`: -0.0626% (inactive); for `OCCCS`: 0.844% (inactive).
For `CCCCCCCOC(=O)c1ccc(O)cc1`, the Potency result was “inactive”.
On to `Oc1ccc(-c2ccccc2)c(Cl)c1`, for which the “caspase-3/7 activation” value is 0.129% (inactive).
For the compound `SCCCCCCCCS`, the “caspase-3/7 activation” value was -0.115% (inactive).
The same measure, in the same setting: under `O=c1cccc[nH]1` stands -0.0824% (inactive).
Still for that read-out and setting: under `ClC/C=C\CCl` stands 0.201% (inactive).
`O=Cc1ccc(F)cc1`: the “caspase-3/7 activation” value was -1.76% (inactive).
On the same count and under the same terms, under `CN1[C@@H]2CC[C@@H]1CC(OC(=O)C(CO)c1ccccc1)C2` (stereo not given in full) stands -1.25% [at 42.5 µM] (inactive).
As for `CC(=O)Oc1ccc(C2(c3ccc(OC(C)=O)cc3)C(=O)Nc3ccccc32)cc1`, the “caspase-3/7 activation” value is -0.0396% [at 42.5 µM] (inactive).
The same measure, in the same setting: the same measure for `CC(C)(C)c1n[nH]c(=O)n(N)c1=O`: -1.06% (inactive); for `CC(=O)c1ccccc1N`: 1.91% (inactive).
Same read-out and setting: under `O=C(O)Cc1ccc(OCCNC[C@H](O)c2ccccc2)cc1` stands -0.989% [at 42.5 µM] (inactive).
The same measure, in the same setting: the same measure for `O=C1Nc2ccc(Cl)cc2[C@@](C#CC2CC2)(C(F)(F)F)O1`: 8.79% [at 42.5 µM] (inactive); for `CC1CCCNC1` (stereo not given): 0.283% (inactive).
Turning to `Clc1ccc(C(c2ccccc2Cl)C(Cl)Cl)cc1` (stereo not given), the “caspase-3/7 activation” value is 9.18% [at 42.5 µM] (inactive).
Still for that read-out and setting: under `C[C@]12CC[C@H]3C(=CCc4cc(O)ccc43)[C@@H]1CCC2=O` stands -2.06% (inactive).
Same read-out and setting: the same measure for `C/C=C/c1ccc(OC)c(OC)c1`: -0.682% (inactive); for `CCCCCCCCCCCCCOP(=O)(O)O`: -0.762% (inactive).
Still for that read-out and setting: the same measure for `CCCC(O)C(O)CO` (stereo not given): 0.207% (inactive); for `CCc1ccc(C)nc1`: 0.726% (inactive).
Consider `C=CC(C)(CCC=C(C)C)OC(=O)/C=C/c1ccccc1` (stereo not given), for which the “caspase-3/7 activation” value is 4.24% (inactive).
On the same count and under the same terms, under `C[C@@H]1CC[C@H]2C(C)(C)[C@H]3C[C@@]12CC[C@@]3(C)O` stands -1.74% (inactive).
The same measure, in the same setting: the same measure for `C/C=C/C(=O)C1=C(C)CCCC1(C)C`: -1.89% (inactive); for `O=C1OC(=O)c2cccc3cccc1c23`: -1.03% (inactive).
Still for that read-out and setting: the same measure for `CNC(=S)NN`: 7.32% (inactive); for `CO[Si](CCC1CCC2OC2C1)(OC)OC` (stereo not given): 1.7% (inactive).
For `CCN(CC)CCCN(c1ccccc1)C1Cc2ccccc2C1`, the “caspase-3/7 activation” value was 1.21% [at 42.5 µM] (inactive).
As to `CC(C)OC(=O)c1cc(C(=O)OC(C)C)cc([N+](=O)[O-])c1`, the “caspase-3/7 activation” value was -2.59% (inactive).
As for `CC1CCCCN1CCCOC(=O)c1ccc(OC2CCCCC2)cc1` (stereo not given), the “caspase-3/7 activation” value is 0.953% [at 42.5 µM] (inactive).
With `O=C(O)c1cccc(Cl)n1`, the “caspase-3/7 activation” value was 0.0736% (inactive).
The same measure, in the same setting: under `CC(COC(=O)c1ccccc1)OC(=O)c1ccccc1` (stereo not given) stands 1.78% (inactive); under `C[n+]1c2cc(N)ccc2cc2ccc(N)cc21` (tested in a mixture with another compound), 6.3% [at 42.5 µM] (inactive).
As to `CCc1cccc(CC)c1N(COC)C(=O)CS(=O)(=O)O`, the “caspase-3/7 activation” value is -0.964% (inactive).
